According to PubChem BioAssay (Tox21):
Inconclusive results are not listed. Entries that show only a call come without a potency. The source made the active and inactive calls. Calls come from the whole dose curve; as a rule, active = well fitted activation curve with a large enough effect in the signal ratio in the repeat runs (not every such curve was filed as active); inconclusive = weak or mixed curves; inactive = flat fitted curve, though single readings scatter; the % refers to the signal ratio.

Assay: p53 small molecule agonists, cell-based qHTS assay (AID 1963582)
Details: HCT-116 p53RE-bla reporter, beta-lactamase FRET ratio, 16 h; series mostly up to 66 µM
Text: National Center for Advancing Translational Sciences [NCATS]
Division of Preclinical Innovation [DPI]
U.S. Environmental Protection Agency [EPA]
National Institutes of Environmental Health Sciences [NIEHS]
National Toxicology Program [NTP]
U.S. Food and Drug Administration [FDA]
p53, a tumor suppressor protein, is activated following cellular insult, including DNA damage and other cellular stresses. The activation of p53 regulates cell fate by inducing DNA repair, cell cycle arrest, apoptosis, or cellular senescence. The activation of p53, therefore, is a good indicator of DNA damage and other cellular stresses. […] The activation of the reporter gene under culture conditions can be detected by fluorescence intensity. This cell line was used to screen the Tox21 10K compound library in a 1536-well plate format and to identify agonists that activate the p53 signaling pathway.
Tox21 Assay Protocol Summary:
The p53RE-bla cells were dispensed at 4,000 cells/5 ul/well in 1536-well black wall/clear bottom plates using a Multidrop dispenser. After the assay plates were incubated at a 37 C/5% CO2 incubator for 5 hours, 23 nL of compounds dissolved in DMSO, positive controls or DMSO only was transferred to the assay plate by a pin tool. The plates were incubated at 37 C for 16 hours. After 1 uL of LiveBLAzerTM B/G FRET substrate was added using a Flying Reagent Dispenser, the plates were incubated at room temperature for 2 hours, and fluorescence intensity was measured by an Envision plate reader.

| Structure (SMILES) | Potency |
| --- | --- |
| CCCCOC(=O)[C@H](C)O | inactive |
| O=S(O)CO | inactive |
| CCCCCC/C=C/C(=O)OC | inactive |
| Cc1ccc(C=O)cc1 | inactive |
| CC(=O)Nc1ccc(C)cc1 | inactive |
| CC(C)(C)c1cc(C(C)(C)C)c(O)c(C(C)(C)C)c1 | inactive |
| NC(=O)NNC(N)=O | inactive |
| NCCNCCO | inactive |
| NCC1(Cc2noc(=O)[nH]2)CCCCC1 | inactive |
| C[C@@H]1CCC[C@H](C)N1 | inactive |
| COc1cc(C=O)ccc1OC(=O)C(C)C | inactive |
| CNC(=O)c1c(I)c(NC(C)=O)c(I)c(C(=O)O)c1I | inactive |
| COC(=O)CCC(=O)O | inactive |
| O=CC1CC1 | inactive |
| NCc1cccc(CN)c1 | inactive |
| CC(=O)c1ccc2c(c1)CCCC2 | inactive |
| CCCCCCCCCCCCCCC(=O)O | inactive |
| CCCCC(CC)COC(=O)CCCCCCCC(=O)OCC(CC)CCCC (stereo not given) | inactive |
| NCCN1CCNC1=O | inactive |
| O=S(=O)(O)C(F)(F)F | inactive |

| Structure (SMILES) | Potency |
| --- | --- |
| C=CCOc1cc(Cl)ccc1C(=O)NCCN(CC)CC | inactive |
| O=C(c1ccccc1O)c1ccccc1O | inactive |
| OCCCC1CCCCC1 | inactive |
| FC(F)(F)c1ccccc1-n1ccnc1 | inactive |
| CN1CCCC1=O | inactive |
| O=C(O)CONC(=O)c1ccccc1 | inactive |
| CCOCCOCCOCC | inactive |
| OCc1c2ccccc2cc2ccccc12 | inactive |
| COc1ccc(Cl)cc1C | inactive |
| COC(=O)C1=C(C)NC(C)=C(C(=O)OCC(C)C)C1c1ccccc1[N+](=O)[O-] (stereo not given) | inactive |
| CCC(=O)CC | inactive |
| O=C(O)c1ccccc1[N+](=O)[O-] | inactive |
| COC(=O)OC | inactive |
| CC(C)c1cc2c(cc1S(=O)(=O)O)[C@@]1(C)CCC[C@@](C)(C(=O)O)[C@@H]1CC2 | inactive |
| OCCN1CCNCC1 | inactive |
| Fc1c(F)c(F)c(Br)c(F)c1F | inactive |
| COc1cccc(OC)c1 | inactive |
| CCC(=O)OC(C)c1ccccc1 (stereo not given) | inactive |
| Cc1ccc(S(=O)(=O)NC(=O)NC2CCCCCCC2)cc1 | inactive |
| CC(C)CC=O | inactive |
